Experimental data published in paper PMC4552634, “A New Set of Chemical Starting Points with Plasmodium falciparum Transmission-Blocking Potential for Antimalarial Drug Discovery” (PLoS ONE, 2015).
Hit rate of the full screen: of about 13,000 compounds, about 3,200 (25%) showed an effect of 50% or more. Some of the results follow.

Each molecule was assayed on P. falciparum stage V gametocytes. Details: 48 h, 5 µM; inhibitor.
Set-up: BacTiter-Glo ATP luminescence viability of purified stage V gametocytes in 384-well plates, per cent inhibition versus DMSO
For `Oc1ccc(Br)cc1C(O)CNCc1ccccc1OCc1ccccc1` (stereo not drawn) [TCMDC-140564], the “% Inhibition” value was 21.06%. With `Oc1ccc(CCNc2nc(N/N=C/C=C/c3ccc(Cl)cc3)nc(N3CCNCC3)n2)cc1` [TCMDC-138545] the “% Inhibition” value was -5.801%. With `C=CCc1cccc(C)c1OCCCON1C(N)=NC(N)=NC1(C)C` [TCMDC-131307] the “% Inhibition” value was 8.677%. For `Cc1cccc2[nH]c(-c3ccc(-c4ccc(CN5CCN(CCO)CC5)cc4)s3)nc12` [TCMDC-133027], the “% Inhibition” value was 2.277%. With `CN(C)CCNC(=O)c1ccc(-c2cnc3ccc(NCc4ccc(Cl)c(Cl)c4)nn23)cc1` [TCMDC-136678] the “% Inhibition” value was 106.7%. For `Cc1cc(NCCC(=O)NCCOc2ccccc2)nc(NCCc2ccc(F)cc2)n1` [TCMDC-134865], the “% Inhibition” value was 48.39%. With `Nc1c(Cl)cc(C(O)CNCCCCCCOCCc2ccc(O)cc2)cc1Cl` (centres unmarked) [TCMDC-132086] the “% Inhibition” value was 21.31%. For `COc1nc(N)ncc1C(=O)NC1CN2CCC1CC2` (centres unmarked) [TCMDC-131574], the “% Inhibition” value was 17.61%. `O=C(c1cc(C(=O)NCc2ccc(Cl)cc2)c(=O)n(Cc2ccc(Cl)cc2)c1)c1cc(F)ccc1O` [TCMDC-125145] was tested, and the “% Inhibition” value was -12.34%. `Nc1cccc(CNCc2ccc(-c3cccc(-c4nc5ccccc5[nH]4)c3)cc2)c1.O=C(O)C(F)(F)F` [TCMDC-132924] was tested, and the “% Inhibition” value was -75.75%. For `Cc1ccc(S(=O)(=O)N(C)c2ccccc2C(=O)Nc2ccccc2Oc2ccccc2)cc1` [TCMDC-125068], the “% Inhibition” value was 52.2%. With `CC(C)(C)c1nn(-c2ccccc2)c2[nH]c(=O)c(CNCc3ccccc3)cc12` [TCMDC-123911] the “% Inhibition” value was -3.272%. `O=C(/C=C/c1ccc(Cl)c(Cl)c1)NCCCCCN1CCC(NC(=O)NC2CCCCC2)CC1` [TCMDC-135700] was tested, and the “% Inhibition” value was -41.72%. In the case of `Cc1cc(C)cc(NC(=S)NCCCCN2CCN(c3cccc(Cl)c3)CC2)c1` [TCMDC-124057], the “% Inhibition” value is reported as 38.25%. With `O=C(NC1CCN(c2ccc(F)cc2[N+](=O)[O-])CC1)c1cccs1` [TCMDC-133786] the “% Inhibition” value was 14.81%. For `O=C(Nc1ccccc1)c1cccc(Nc2nccc(Nc3ccc(Oc4ccccc4)cc3)n2)c1` [TCMDC-138561], the “% Inhibition” value was 74.26%. `CCc1cc(NC(=O)Nc2ccnc3ccccc23)ccc1OC` [TCMDC-139354] was tested, and the “% Inhibition” value was 1.366%. For `S=C(NCC1CCCCC1)NC1CCC(CN2CCC(c3c[nH]c4ccccc34)CC2)CC1` (centres unmarked) [TCMDC-140181], the “% Inhibition” value was 104.2%. `CN1CCC(NC(=O)c2cccc(Nc3cc(Nc4cccc(Br)c4)ncn3)c2)CC1` [TCMDC-124773] was tested, and the “% Inhibition” value was -81.1%. With `O=C(Nc1ccc(Cl)cc1)c1cc(Cl)cc2[nH]c(C(F)(F)F)nc12` [TCMDC-141586] the “% Inhibition” value was 55.63%. In the case of `CN(c1ccc(NC(=O)Nc2cccc(Cl)c2)cc1)c1ccnc(N)n1` [TCMDC-138782], the “% Inhibition” value is reported as 0.5988%. With `O=C(C=Cc1ccc(Cl)c(Cl)c1)NCCCCCN1CCCC(CCCNS(=O)(=O)c2cccc(C(F)(F)F)c2)C1` (centres unmarked) [TCMDC-139593] the “% Inhibition” value was 101.3%. For `O=C(N[C@@H](Cc1ccccc1)C(=O)NC1CCCCC1)c1ccc(O)c(-c2ccc(Cl)c(Cl)c2)c1` [TCMDC-140824], the “% Inhibition” value was 35.45%. In the case of `CCOc1ccc(-c2nonc2NC(=O)c2ccccc2F)cc1OCC` [TCMDC-125206], the “% Inhibition” value is reported as 57.11%. In the case of `Cc1sc2cc(Cl)cc(Cl)c2c1S(=O)(=O)Nc1ccc2nccc(N3CCNCC3)c2c1` [TCMDC-139444], the “% Inhibition” value is reported as 54.96%. In the case of `Oc1ccc(Cl)cc1-c1cc(C(F)(F)F)nc(-c2ccccc2)n1` [TCMDC-123665], the “% Inhibition” value is reported as 32.7%. For `COc1ccc(NC(=O)Nc2ccc(Nc3nc(C)cc(N4CCCC4)n3)cc2)cc1` [TCMDC-124958], the “% Inhibition” value was 27.34%. With `CCOc1ccc(-c2cc3nc(C4CCNCC4)c(C(=O)Nc4ccc(C)cc4Cl)cn3n2)cc1` [TCMDC-125296] the “% Inhibition” value was 121.3%. In the case of `COc1cc(Cc2cnc(N)nc2N)cc(OCCCCc2nn[nH]n2)c1OC` [TCMDC-138032], the “% Inhibition” value is reported as 13.98%. For `CCOc1ccc(C=CC(=O)Nc2ccc3nc(N4CCN(C)CC4)cc(C)c3c2)cc1OC` [TCMDC-125866], the “% Inhibition” value was -25.94%. For `Nc1nc2c(ncn2OC[C@H]2COP(=O)(O)CO2)c(=O)[nH]1` [TCMDC-131638], the “% Inhibition” value was 1.746%. For `O=S(=O)(Nc1ccc(CCN2CCCCC2CCN2CCCC2)cc1)c1cccc2cccnc12` (centres unmarked) [TCMDC-134096], the “% Inhibition” value was 43.66%. With `CCC(C)NS(=O)(=O)c1ccc2nc(Nc3ccc(C)c(Cl)c3)n(C(C)C(C)C)c2c1` (centres unmarked) [TCMDC-134310] the “% Inhibition” value was -65.92%. In the case of `COC(=O)C(C)NCC(=O)c1ccccc1` (centres unmarked) [TCMDC-131767], the “% Inhibition” value is reported as 45.43%. For `COc1ccc2c(CNCCCCCCNCc3c(OC)ccc4cc(OC)ccc34)c(OC)ccc2c1` [TCMDC-137300], the “% Inhibition” value was 117.1%. With `CC(C)(C)c1cc(C(=O)N2CCC(c3ccccn3)CC2)n(Cc2ccccc2)n1` [TCMDC-133770] the “% Inhibition” value was -53.32%. In the case of `O=C(O)CCSc1ncnc2nc[nH]c12` [TCMDC-125870], the “% Inhibition” value is reported as -3.326%. In the case of `Cc1ccccc1C1CCN(C2CCC(NC(=O)/C=C/c3cccc(Cl)c3)CC2)CC1` (stereo not drawn) [TCMDC-133508], the “% Inhibition” value is reported as -91.25%. `CCn1c(-c2nonc2N)nc2c(-c3cccc(Cl)c3)ncc(OCCCNCCc3cnc[nH]3)c21` [TCMDC-135919] was tested, and the “% Inhibition” value was 106.8%. With `O=C(NCc1cccc2ccccc12)[C@@H]1CCCN1C(=O)c1ccc(O)c(-c2ccc(Cl)c(Cl)c2)c1` [TCMDC-140876] the “% Inhibition” value was 16.61%. In the case of `O=C(Cc1ccc(-c2ccccc2)cc1)N[C@H]1CCN(Cc2ccc(OCCCN3CCCCC3)cc2)C1` [TCMDC-141776], the “% Inhibition” value is reported as 70.4%.
